ASK1 primary: human ASK1 kinase inhibition, primary screen; AID 1159602; AlphaScreen MKK6 phosphorylation by ASK1, luminescence; 22,000 compounds, 0.99% hits; inhibition, % at 7.44 µM; Q99683; in the data active means inhibition above about 35%;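 further: 0% = median of compound wells and 100% = no enzyme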
ULK1 inh: human ULK1 kinase inhibition, primary screen | AlphaScreen Atg13 phosphorylation by ULK1, luminescence | inhibition, % at 5.96 µM | 30,000 compounds, 1.9% hits; in the data active means inhibition above about 43%;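 further: 0% = median of compound wells and 100% = no enzyme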
Target sequence (O75385 whole entry, looked up): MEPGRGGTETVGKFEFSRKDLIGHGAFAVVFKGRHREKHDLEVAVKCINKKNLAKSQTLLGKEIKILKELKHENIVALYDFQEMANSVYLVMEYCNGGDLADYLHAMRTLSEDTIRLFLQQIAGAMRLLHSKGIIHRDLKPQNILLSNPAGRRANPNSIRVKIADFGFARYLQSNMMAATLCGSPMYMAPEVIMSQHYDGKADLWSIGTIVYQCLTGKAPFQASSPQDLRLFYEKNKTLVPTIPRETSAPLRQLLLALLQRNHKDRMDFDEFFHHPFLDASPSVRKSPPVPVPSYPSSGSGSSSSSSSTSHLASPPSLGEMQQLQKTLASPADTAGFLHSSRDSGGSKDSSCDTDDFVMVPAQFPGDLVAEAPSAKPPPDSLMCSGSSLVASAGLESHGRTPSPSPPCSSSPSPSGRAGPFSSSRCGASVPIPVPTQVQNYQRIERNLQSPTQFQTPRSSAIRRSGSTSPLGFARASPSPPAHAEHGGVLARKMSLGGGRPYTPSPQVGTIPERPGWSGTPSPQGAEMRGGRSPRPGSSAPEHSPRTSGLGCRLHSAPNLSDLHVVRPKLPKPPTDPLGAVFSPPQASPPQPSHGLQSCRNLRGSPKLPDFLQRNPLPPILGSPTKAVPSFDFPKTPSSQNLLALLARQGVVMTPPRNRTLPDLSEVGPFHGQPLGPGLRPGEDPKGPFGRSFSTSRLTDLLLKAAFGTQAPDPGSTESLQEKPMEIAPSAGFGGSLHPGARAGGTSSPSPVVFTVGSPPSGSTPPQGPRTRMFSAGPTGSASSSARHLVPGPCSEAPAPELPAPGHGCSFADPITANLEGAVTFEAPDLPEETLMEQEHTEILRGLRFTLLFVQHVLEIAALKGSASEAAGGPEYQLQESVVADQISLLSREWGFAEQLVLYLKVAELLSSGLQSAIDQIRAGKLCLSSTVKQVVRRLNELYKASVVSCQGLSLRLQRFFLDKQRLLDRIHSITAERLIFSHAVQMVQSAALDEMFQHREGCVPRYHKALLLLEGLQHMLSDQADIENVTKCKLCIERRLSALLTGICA
* = called active by the depositor; . = not tested or not shown. This is a sample that favours compounds with a hit; in the whole collection about 2.4% have one here.

SMILES	ASK1 primary	ULK1 inh
COc1cccc(-n2cc(-c3ccccc3)c(-c3ccnc(Nc4ccc(-n5nc(C)nc5C)cc4)c3)n2)c1	13.2	-32.5
Cc1ncn(-c2ccc(Nc3nccc(-c4ccc(C#N)c(N5CCCC(O)C5)c4)n3)cc2)n1 (centres undefined)	12.4	2.6
CN1CCN(C(=O)c2ccc(-c3nc(NCCCN4CCCC4=O)c4[nH]cnc4n3)cc2)CC1	-11.8	-4.0
Cc1cnc(Nc2ccc(-n3ccnc3)cc2)nc1NCCc1ccc(O)cc1	-12.0	28.8
CCN(CC)c1nc(Nc2ccc3c(c2)OCO3)nc(NC2CCN(Cc3ccccc3)CC2)n1	-0.1	8.4
c1cnc2ccc(Nc3nc(NC4CC4)c4[nH]cnc4n3)cc2c1	-38.7	64.2*
Cc1c[nH]c(=O)c2cccc(NC3CCN(C(=O)C(N)c4ccc(Br)cc4)CC3)c12 (centres undefined)	10.8	13.6
CC(=O)Nc1ccc(Nc2cc(Nc3ccncn3)ncn2)cc1	10.7	62.3*
O=C(Nc1ccc(N2CCOCC2)cc1)c1cccc(Nc2ccc(N3CCOCC3)cc2)n1	-0.7	47.9*
c1cc(NCCN2CCOCC2)nc(N2CCN(Cc3ccc4c(c3)OCO4)CC2)n1	1.5	11.6
Cc1ccc(-c2cccc3cnc(Nc4ccc(C(=O)N5CCOCC5)cc4)nc23)cn1	-13.6	58.0*
Cc1cc(Nc2ccc(N3CCOCC3)cc2)nc(Nc2ccncc2)n1	20.5	5.3
CN(C)c1cccc(Nc2ccc(-n3cc(CC(=O)Nc4ccccc4)c4ccccc43)nn2)c1	21.7	14.9
COc1ccc(C(=O)N2CCN(c3ccc(-c4ccco4)nn3)CC2)cc1	.	-1.5
c1nc2nc(N3CCN(Cc4ccc5c(c4)OCO5)CC3)nc(Nc3ccc(N4CCOCC4)cc3)c2[nH]1	21.7	26.3
CNS(=O)(=O)c1ccccc1Nc1cc(Nc2ccc(N3CCOCC3)cc2OC)ncc1C(F)(F)F	8.2	90.8*
Cc1noc(C)c1-c1nc(NC2CCN(Cc3ccccc3)CC2)c2ncn(C3CCCCC3)c2n1	14.0	-11.0
CN1CCN(c2ccc(-c3nc(NCc4cccnc4)c4ncn(-c5ccsc5)c4n3)cc2)CC1	5.2	32.6
NC(Cc1ccc(Cl)cc1)C(=O)Nc1ccc(-c2cn[nH]c2)cc1 (centres undefined)	3.6	0.5
CCNc1nc(Nc2ccccc2)c2ncn(C(C)C)c2n1	15.1	56.5*
C[n+]1c2cc(N)ccc2cc2ccc(N)cc21	.	70.5*
O=C(Nc1ccc2c(c1)OCO2)C1CCCCN1S(=O)(=O)c1ccc(Cl)s1 (centres undefined)	.	-9.4
c1cnc2ccc(Nc3nc4ncnc(Nc5ccc6c(c5)OCO6)c4[nH]3)cc2c1	25.3	6.9
O=C(NCC(O)C(=O)N1CCOCC1)c1ccc(Nc2ccc3[nH]ncc3c2)nc1 (centres undefined)	4.4	-12.4
CNS(=O)(=O)c1ccccc1Nc1nc(Nc2cc(OC)ccc2OC)ncc1Br	-3.4	64.3*
SMILES	ASK1 primary	ULK1 inh
Cc1cccc(OCc2nc3ccc(-c4ccnc(N)n4)cc3[nH]2)c1	7.7	67.6*
Nn1cnnc1N/N=C/c1cccc2ccccc12	.	60.0*
CNC(=O)c1cc(F)ccc1Nc1cc(Nc2ccc(N3CCCC3=O)cc2)ncc1C(F)(F)F	11.8	73.1*
COc1ccc(CCNc2nc(Nc3ccc(-n4ccnc4)cc3)nc3c2ncn3C(C)C)cc1	3.8	1.6
c1ccc(OCCNc2nc(Nc3ncccn3)nc3nc[nH]c23)cc1	9.3	4.9
c1ccc(OCCNc2nc(Nc3ccncc3)nc3nc[nH]c23)cc1	2.0	56.7*
O=C(NC1CC1)c1ccc(-c2nc3ncnc(Nc4ccc(N5CCOCC5)cc4)c3[nH]2)cc1	4.1	21.4
Cc1c[nH]c(=O)c2cccc(S(=O)(=O)N3CCCNC[C@@H]3C)c12	0.1	47.2*
OCCNc1nc(N2CCCC2CO)nc2c1ncn2C1CCCCC1 (centres undefined)	0.3	2.9
Cc1ccc(-c2cccc3cnc(Nc4cccc(C(=O)N5CCCC5)c4)nc23)cn1	-4.3	50.8*
Cc1cc(NCCO)nc(-c2ccc(N3CCOCC3)nc2)n1	0.7	6.8
CC(C)n1cnc2c(NCc3nc4ccccc4[nH]3)nc(N3CCc4ccccc4C3)nc21	0.1	7.9
CCNc1cc(C(=O)Nc2ccc(N3CCOCC3)cc2)ccn1	9.8	31.2
O=C(c1cccc(Nc2nccc(-c3ccc4c(=O)[nH]c(C5CC5)nc4c3)n2)c1)N1CCCC1	-17.2	65.2*
Cc1nn(C)c(C)c1-c1nc(NCc2cccnc2)c2[nH]cnc2n1	-20.8	18.5
CCOc1ccc(-c2cc(=O)c3cc(NC(=O)c4ccc(OC)c(OC)c4)ccc3o2)cc1	.	6.7
FC(F)(F)c1ccc(Cn2cnc3c(NCCOc4ccccc4)nc(NCc4ccc5c(c4)OCO5)nc32)cc1	6.0	-8.3
Cc1cnc(-c2ccccc2)nc1Nc1ccc(N2CCOCC2)cc1	12.7	8.7
CCc1nnc(N/N=C/c2ccccc2Cl)n1N	.	48.1*
Nc1nc(Nc2ccc(Oc3ccccc3)cc2)cc(-c2ccccc2)n1	-18.5	-33.4
CCCNc1nc(Nc2ccc3ncccc3c2)nc2nc[nH]c12	-26.8	49.0*
Cc1cnc(Nc2nccc3ccccc23)nc1Nc1ccc(N2CCOCC2)cc1	13.3	45.5*
Cc1ncn(-c2ccc(Nc3ncc4cccc(-c5ccn[nH]5)c4n3)cc2)n1	15.8	23.6
FC(F)(F)c1cccc(CNc2nc(-c3ccc(N4CCOCC4)nc3)nc3c2ncn3-c2ccccc2)c1	31.7	5.1
CCS(=O)(=O)Nc1ccc(-c2ccnc(Nc3ccc(S(N)(=O)=O)cc3)n2)cc1	-7.8	60.0*
SMILES	ASK1 primary	ULK1 inh
FC(F)(F)c1ccc(Cn2cnc3c(NCCN4CCOCC4)nc(Nc4ccc(C(F)(F)F)cc4)nc32)cc1	4.9	-36.4
Cn1ccc(-c2ccccc2Nc2ccnc(Nc3ccc(N4CCOCC4)cc3)c2)n1	19.4	-3.8
CC(=O)Nc1ccc(Nc2nc(NCc3ccc4c(c3)OCO4)nc3c2ncn3C(C)C)cc1	15.1	8.3
O=C(NCCCN1CCCC1=O)C1CCN(c2ccc(NCc3ccc4c(c3)OCO4)nn2)CC1	-6.0	4.4
Nc1cccc(-c2cc(NCc3cccnc3)nc(N)n2)c1	-2.8	55.4*
CN(Cc1ccccc1)c1ncc(-c2ccccc2)cn1	.	-3.5
Cn1cc(-c2nc(Nc3ccc(N4CCOCC4)cc3)ncc2F)cn1	-21.9	19.6
CCN(CC)C(=O)C1CCCN(c2ncc(C(=O)Nc3ccc(N4CCOCC4)cc3)s2)C1 (centres undefined)	-14.6	48.5*
Cn1c(Nc2nc(NCCOc3ccccc3)c3ncn(C4CCCCC4)c3n2)nc2ccccc21	-0.8	52.3*
CN(C)C(=O)c1ncccc1Nc1cc(Nc2ccc3c(c2)CC(=O)N3)ncc1C(F)(F)F	-10.6	39.9
COc1cc(Nc2cc(C)nc(Nc3ccc(-n4ccnc4)cc3)n2)cc(OC)c1OC	8.1	-12.1
O=C(Cc1csc(NC(=O)c2ccccc2)n1)Nc1ccc(F)c(F)c1	.	-7.4
NC(=O)c1cnc(Nc2ccnc(Nc3ccc(N4CCOCC4)cc3)c2)s1	-1.7	27.6
CC(=O)c1cccc(-c2nc(C(=O)NCCOc3ccccc3)cs2)c1	-6.5	-6.4
Oc1ccc(CCNc2nc(N3CCN(Cc4ccc5c(c4)OCO5)CC3)nc3c2ncn3-c2ccccc2)cc1	29.8	10.3
CNS(=O)(=O)c1ccccc1Nc1nc(Nc2ccc(N3CCOCC3)cc2OC)ncc1Br	-46.2	91.2*
NC(=O)c1ccc2[nH]nc(-c3cccc(OCCN4CCCCC4)c3)c2c1	5.9	61.0*
Cc1nn(C)c(C)c1-c1nc(Nc2ccccc2)c2ncn(CCN3CCCC3=O)c2n1	-7.8	-8.7
COc1ccc(-c2nc(NCc3cccc(C(F)(F)F)c3)c3ncn(Cc4ccc(C(F)(F)F)cc4)c3n2)cc1	-6.6	-19.1
CC(C)n1cnc2c(Nc3ccccc3)nc(Nc3ccccc3)nc21	-0.5	38.4
COc1ccc(-c2nc(Nc3ccc(NC(C)=O)cc3)c3ncn(C(C)C)c3n2)cn1	10.4	50.4*
O=C1Cc2cc(Nc3ccnc(Nc4ccc(N5CCOCC5)cc4)c3)ccc2N1	17.9	19.4
COc1ccc(S(=O)(=O)/N=C2\C=CC(=O)C(Cl)=C2)cc1	.	44.1*

Source: PubChem BioAssay (The Scripps Research Institute Molecular Screening Center)
